Here are results for five molecules from PubChem BioAssay.

Assay [1] can be described thus: Her2 expression decrease, cell viability multiplex – SKBR3 breast tumor cells, AlphaScreen, ATP viability, primary screen (AID 461;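 active = Her2 level under about 52% in both replicate screens, with viability over 70% of control, limit read from the data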;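 for Her2 level: lower value means less Her2 protein in the cells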;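 for viability: percent of carrier control wells set as 100% viability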). The settings on record: SKBR3 Her2 protein level, 18-24 h, measured here: SKBR3 viability, ATP luminescence, at 10 µM.
The target in assay [2] is Receptor tyrosine-protein kinase erbB-2 (Homo sapiens) (UniProt P04626). Described as above. The settings on record: 18-24 h, at 10 µM, stronger effect = lower value.
A short description of assay [3]: reduced viability of SK-BR-3 breast cancer cells – cell-based, 24 h, human, pilot screen (AID 572;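 active = viability at or below 10% of carrier control in both of two separate runs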;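 note: compound exposure lasted between 18 and 24 h rather than exactly 24 h; 100% = carrier-treated control wells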). The settings on record: SK-BR-3 viability, CellTiter-Glo luminescence, at 10 µM, stronger effect = lower value. On the technique in general: In ATP-based viability assays light output follows the ATP content of the culture.
The nature of assay [4]: HUVEC growth inhibition – cell-based, human, primary screen (AID 575;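 active = viability at or below 30% in both replicate assays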;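 note: 100% = median of untreated cell wells with 0.1% DMSO on each plate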). The settings on record: HUVEC proliferation, CellTiter-Glo luminescence, 72 h; at 10 µM; stronger effect = lower value.
A short description of assay [5]: H69AR cell proliferation blockers – human, duplicate replicates, primary screen (AID 580;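 active = viability at or under a set limit in both replicates, limit being median viability minus 3 SD, cut at about 48% in these data, passing the limit was not always enough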;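 note: 100% = mean luminescence of untreated wells and 0% = no signal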). Particulars: H69AR lung tumor cells viability, ATP luminescence, 72 h; at 10 µM; stronger effect = lower value.
Assay [6] in a line: MRP1 drug-resistance reversers in H69AR cells – cell-based, doxorubicin co-treatment, pilot screen (AID 601;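 active = viability loss from added drug above about 55%, and viability with drug at most 40%, in both replicates, limit read from the data, passing the limit was not always enough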). The settings on record: CellTiter-Glo, 72 h, at 10 µM; for differential viability (reversal): stronger effect = higher value.
Assay [7] in a line: yeast transport mutant growth inhibition pilot in 384-well plates, post-Golgi transport modulator project (AID 636; in the data active = inhibition above about 31%). The settings on record: absorbance 615 nm, about 18 h, stronger effect = higher value.
A short description of assay [8]: growth suppression of yeast trafficking mutant, preliminary HTS, modulators of trafficking downstream of Golgi apparatus project, 1536-format plate, OD 615 nm (AID 637; in the data active = inhibition above about 30%). The settings on record: yeast transport mutant growth, absorbance 615 nm, 18 h; stronger effect = higher value.
Assay [9] is described as follows: S. cerevisiae growth inhibition in permissive medium (OD615), pilot counter-assay for S. cerevisiae lifespan shortening project, permissive growth control (AID 705;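 active = growth inhibition above 25% in both replicates, a cutoff set 3 SD above the mean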). The settings on record: OD615, 24 h, at 10 µM, stronger effect = higher value.
Assay [10] can be described thus: S. cerevisiae growth inhibition in restrictive medium, OD615, pilot screen, restrictive growth control, yeast lifespan reduction project (AID 706;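 active = growth inhibition above a set limit, 3 SD over mean compound inhibition, in both replicates, cut at about 43% in these data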;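 note: modified DeaD lifespan yeast strain shifted to restrictive glucose medium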). Particulars: OD615, 48 h, at 10 µM, stronger effect = higher value.
Assay [11] can be described thus: doxorubicin toxicity protection in MRP-1 cells – H69AR cells, CellTiter-Glo, duplicate, MRP-1 activator project, pilot screen (AID 807;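 active = viability increase at or above a cutoff of the median across tested compounds plus 3 SD, cut at about 8.5% in these data, passing the limit was not always enough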;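 note: compound pretreatment 18-22 h then 72 h combined with doxorubicin; 0% = doxorubicin alone and 100% = vehicle without doxorubicin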). Particulars: H69AR viability with doxorubicin, CellTiter-Glo luminescence; at 10 µM; stronger effect = higher value.
A short description of assay [12]: viability of HCT116 without oncogenic beta-catenin – human colon tumor cells, pilot screen (AID 823;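 active = cell viability at or below a set limit in both duplicate runs, the limit being the all-compound median minus 4 SD, cut at about 23% in these data, passing the limit was not always enough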;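 note: 0% = wells killed by 20 µM Hyamine and 100% = untreated DMSO cell wells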). Particulars: HCT116 beta-catenin knockout viability, CellTiter-Glo, 60 h; at 10 µM; stronger effect = lower value.
Assay [13] in a line: viability of PTEN-null HCT116 cells – cell-based, HCT116 clonal line, CellTiter-Glo, pilot screen (AID 824;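 active = viability at or below 27.92% in each of two runs, the all-compound median minus 4 SD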;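 note: 0% = 20 µM Hyamine control and 100% = vehicle cell control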). Particulars: HCT116 PTEN-deleted viability, 60 h, at 10 µM, stronger effect = lower value.
A short description of assay [14]: RAM pathway blockade in budding yeast – dse1pr::URA3 reporter, 5-FOA selection, pilot screen (AID 869;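 active = inhibition over a set limit, the all-compound mean plus 3 SD, in both replicate runs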;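 note: 0% = DMSO wells with no growth and 100% = 10 µM 1-NA-PP1 with full growth; RAM network block rescues cells from 5-FOA so hits raise OD615 growth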). The settings on record: S. cerevisiae dse1pr::URA3 5-FOA growth, OD615, 2 d; at 10 µM; stronger effect = higher value; strain carries analog-sensitive mutant Cbk1 kinase.
Assay [15] is described as follows: RAM signaling pathway blockade in yeast – S. cerevisiae, Pdr1DBD-CYC8 efflux-inhibited sensitized strain, primary screen (AID 1298).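 Note: 0% = DMSO untreated cells without growth and 100% = 10 µM 1-NA-PP1 full growth; higher means more yeast growth rescued from 5-FOA killing.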 Particulars: S. cerevisiae cbk1-as DSE1-URA3 strain, 5-FOA growth OD615, 2 d; at 50 µM; stronger effect = higher value.
The mark [16] stands for this setting: H69AR cells + 2 uM doxorubicin, measured here: viability with 2 uM doxorubicin, stronger effect = lower value.
[17] abbreviates: H69AR cells, compound alone cytotoxicity.

Structures are written as SMILES. Inconclusive results are not listed. Activity calls are given as the source filed them.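 Rule for the calls, unless noted: active = RAM network inhibition above 8.4% in each of two replicates, 3 SD over the compound average; inconclusive = above 8.4% inhibition in only one replicate; inactive = 8.4% inhibition or less in each replicate.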

Receptor tyrosine-protein kinase erbB-2 (Homo sapiens), sequence (P04626 whole entry, looked up): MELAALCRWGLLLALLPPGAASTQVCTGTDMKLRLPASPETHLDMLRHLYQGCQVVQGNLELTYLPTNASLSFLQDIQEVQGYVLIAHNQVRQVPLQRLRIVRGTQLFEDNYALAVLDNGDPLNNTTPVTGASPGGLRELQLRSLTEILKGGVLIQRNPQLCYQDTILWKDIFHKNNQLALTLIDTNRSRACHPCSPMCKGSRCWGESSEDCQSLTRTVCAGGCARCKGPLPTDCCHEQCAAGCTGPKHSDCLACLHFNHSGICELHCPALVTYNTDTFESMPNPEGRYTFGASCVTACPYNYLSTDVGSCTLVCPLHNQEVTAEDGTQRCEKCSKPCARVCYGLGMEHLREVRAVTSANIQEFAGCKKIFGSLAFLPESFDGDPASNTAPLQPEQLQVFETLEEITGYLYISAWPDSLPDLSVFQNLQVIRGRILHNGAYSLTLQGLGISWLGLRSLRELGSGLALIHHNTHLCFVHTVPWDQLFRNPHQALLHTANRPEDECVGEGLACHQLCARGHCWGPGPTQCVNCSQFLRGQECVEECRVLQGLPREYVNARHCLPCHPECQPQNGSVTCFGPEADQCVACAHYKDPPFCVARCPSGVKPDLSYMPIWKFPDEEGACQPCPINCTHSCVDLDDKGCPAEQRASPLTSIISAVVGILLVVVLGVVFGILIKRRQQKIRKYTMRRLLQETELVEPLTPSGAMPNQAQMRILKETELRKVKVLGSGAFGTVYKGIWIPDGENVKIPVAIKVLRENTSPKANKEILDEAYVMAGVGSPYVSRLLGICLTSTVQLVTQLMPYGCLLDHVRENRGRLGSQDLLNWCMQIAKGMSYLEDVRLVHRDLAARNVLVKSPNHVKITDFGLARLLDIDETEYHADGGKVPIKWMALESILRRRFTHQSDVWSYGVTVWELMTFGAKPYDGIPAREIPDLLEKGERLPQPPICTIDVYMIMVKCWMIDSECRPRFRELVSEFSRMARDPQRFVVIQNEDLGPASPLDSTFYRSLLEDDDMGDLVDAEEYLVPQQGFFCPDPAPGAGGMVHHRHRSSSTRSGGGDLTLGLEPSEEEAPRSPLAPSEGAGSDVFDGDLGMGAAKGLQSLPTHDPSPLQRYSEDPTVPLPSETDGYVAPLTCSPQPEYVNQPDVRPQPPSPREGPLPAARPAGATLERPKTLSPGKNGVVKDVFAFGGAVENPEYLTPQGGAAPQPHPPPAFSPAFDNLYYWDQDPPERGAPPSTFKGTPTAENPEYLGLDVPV

By viability is commonly meant a read-out of living cells in per cent, often relative to untreated cells. What is called inhibition is the relative decrease from the control value, in per cent. Consider `COc1ccccc1CC(=O)Nc1ccc(OC)c(OC)c1`, for which the viability in assay [1] is 102%; in assay [3], 102% (inactive); in assay [4] it was 101% (inactive); in [5], 89.6% (inactive); in assay [6] (setting [16]), 83.6%; in assay [6] (setting [17]) it was 89.6%. Also, the viability in assay [12] is 101% (inactive); in assay [13], 104% (inactive). For the same molecule, the Her2 level in assay [2] is 98.5% (inactive). In [6] (H69AR cells + 2 uM doxorubicin), the differential viability (reversal) is 6% (inactive). The inhibition was -6.76% (inactive) in [7], 5.74% (inactive) in assay [8] and 1.22% (inactive) in assay [14]. The values for the growth inhibition in [9] and in [10] were -8.11% (inactive) and -4.82% (inactive), respectively. Further, the viability increase in assay [11] is -0.4% (inactive). The RAM network inhibition in assay [15] is 2.2% (inactive).
For the molecule `O=C(Nc1ccccc1)C1=C(O)CC(c2ccoc2)CC1=Nc1ccccc1` (stereo not given), the viability was 93% in assay [1]; 93% (inactive) in assay [3]; 96.8% (inactive) in [4]; 73% (inactive) in assay [5]; 79.7% in assay [6] (setting [16]); 73% in assay [6] (setting [17]). Moreover, the viability in assay [12] was 69.6% (inactive); in assay [13], 70.3% (inactive). The Her2 level in assay [2] was 91% (inactive). In addition, the differential viability (reversal) in assay [6] (H69AR cells + 2 uM doxorubicin) was -6.7% (inactive). Further, the inhibition in assay [7] is 71.4% (active); in assay [8], 4.59% (inactive); in assay [14] it was 1.05% (inactive). Also, the growth inhibition was -11.2% (inactive) in assay [9] and -4.9% (inactive) in assay [10]. The viability increase in [11] is -4.69% (inactive). Also, the RAM network inhibition in assay [15] was 2.05% (inactive).
For the molecule `Cc1ccc(N(C)C(=O)N2CCN(c3ccccn3)CC2)cc1`, the viability in [1] was 94.5%; in [3] it was 94.5% (inactive); in assay [4], 109% (inactive); in [5] it was 98.2% (inactive); in [6] (setting [16]) it was 90.7%; in assay [6] (setting [17]), 98.2%. The figures for the viability in assay [12] and in assay [13] were 97.6% (inactive) and 97.1% (inactive), respectively. In addition, the Her2 level in assay [2] is 112% (inactive). Besides, the differential viability (reversal) in assay [6] (H69AR cells + 2 uM doxorubicin) was 7.52% (inactive). The results for the inhibition in assay [7], in [8] and in assay [14] were 2.27% (inactive), -0.5% (inactive) and 1.14% (inactive), respectively. The growth inhibition in [9] is 0.955% (inactive); in assay [10], 5.44% (inactive). For the same molecule, the viability increase in assay [11] was -1.03% (inactive). The RAM network inhibition in [15] is -0.55% (inactive).
Consider `CSc1ccccc1NC(=O)c1cnc2n(c1=O)CCS2`, for which the viability in assay [1] was 97.5%; in assay [3], 97.5% (inactive); in assay [4], 111% (inactive); in assay [5] it was 84.7% (inactive); in assay [6] (setting [16]), 91.3%; in assay [6] (setting [17]), 84.7%. The viability in [12] is 105% (inactive); in [13], 85.8% (inactive). Further, in [2], the Her2 level is 82.5% (inactive). Besides, the differential viability (reversal) in assay [6] (H69AR cells + 2 uM doxorubicin) was -6.53% (inactive). The inhibition in assay [7] is -1.87% (inactive); in [8] it was -1.33% (inactive); in assay [14], 2.75% (inactive). The growth inhibition in [9] is -10.6% (inactive); in assay [10], 3.57% (inactive). In assay [11], the viability increase is -0.39% (inactive). For the same molecule, in [15], the RAM network inhibition is -0.78% (inactive).
As for `CC(OC(=O)C1CC=CCC1C(N)=O)C(Cl)=C(Cl)Cl` (stereo not given), the viability was 88% in assay [1]; 88% (inactive) in assay [3]; 80.8% (inactive) in [4]; 93.7% (inactive) in assay [5]; 86.5% in assay [6] (setting [16]); 93.7% in assay [6] (setting [17]). In addition, the viability in assay [12] was 103% (inactive); in assay [13] it was 105% (inactive). For the same molecule, in assay [2], the Her2 level was 105% (inactive). The differential viability (reversal) in [6] (H69AR cells + 2 uM doxorubicin) is 7.14% (inactive). The inhibition in assay [7] is 6.1% (inactive); in [8] it was 1.31% (inactive); in assay [14], 0.055% (inactive). Also, the growth inhibition is -2.97% (inactive) in [9] and -1.67% (inactive) in [10]. Moreover, the viability increase in assay [11] is 0.52% (inactive). In addition, the RAM network inhibition in [15] was 2.45% (inactive).
